Results: PubChem BioAssay AID493168 (National Center for Advancing Translational Sciences (NCATS), 2011)
Records with an inconclusive call do not appear. A call without a number means that no potency is given here. Calls of active or inactive are those of the source. Calls come from the whole dose curve; as a rule, active = well fitted inhibition curve with a large enough effect; inconclusive = small, poorly fitted or top-dose-only effect, or effect the other way; inactive = flat fitted curve, though single readings scatter.

target: Ubiquitin carboxyl-terminal hydrolase 2 (Homo sapiens) (UniProt O75604); assay: Confirmation Assay for Inhibitors of Ubiquitin-specific Protease USP2a Using CHOP2 as the Reporter; settings: USP2 core, Ub-CHOP2 coupled reporter fluorescence; series mostly up to 38.3 µM; note: nearly all actives have a fitted effect of over 55% in size
Summary of the method: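 Ub-CHOP2 cleavage coupled to reporter activation was read by fluorescence after 60 min at RT, with 25 nM final Ub-CHOP2 and substrate. Enzyme (10 nM final USP2 core) first sat 30 min with compound; data were normalized to NEM and fitted to concentration-response curves.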
Potency is the fitted concentration of half-maximal effect.

Ubiquitin carboxyl-terminal hydrolase 2 (Homo sapiens), sequence (O75604 whole entry, looked up): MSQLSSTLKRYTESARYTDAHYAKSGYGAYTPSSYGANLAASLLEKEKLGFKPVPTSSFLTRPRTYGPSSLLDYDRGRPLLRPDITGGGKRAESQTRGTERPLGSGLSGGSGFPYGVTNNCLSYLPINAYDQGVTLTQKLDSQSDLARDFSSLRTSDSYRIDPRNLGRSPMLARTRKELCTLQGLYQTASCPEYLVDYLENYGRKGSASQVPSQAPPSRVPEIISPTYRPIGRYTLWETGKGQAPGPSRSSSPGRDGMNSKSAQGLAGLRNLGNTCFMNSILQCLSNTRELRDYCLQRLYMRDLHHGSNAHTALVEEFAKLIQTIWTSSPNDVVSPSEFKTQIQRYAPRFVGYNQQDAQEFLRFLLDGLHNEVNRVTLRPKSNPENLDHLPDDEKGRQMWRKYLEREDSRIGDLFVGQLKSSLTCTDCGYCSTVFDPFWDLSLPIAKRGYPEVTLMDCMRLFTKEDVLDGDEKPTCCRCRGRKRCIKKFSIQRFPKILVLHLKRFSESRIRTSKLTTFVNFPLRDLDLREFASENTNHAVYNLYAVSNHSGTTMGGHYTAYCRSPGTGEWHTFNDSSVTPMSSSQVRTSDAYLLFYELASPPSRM

SMILES | Potency
Cc1ccc2[nH]c(=O)c(COC(=O)c3ccccn3)cc2c1 | inactive
CC1CCN(CC(O)COc2cccc(F)c2)CC1 (centres undefined) | inactive
OCCN(Cc1ccccc1)c1ncnc2sccc12 | inactive
CCc1cc(C(=O)N=Nc2c(O)[nH]c3ccc([N+](=O)[O-])cc23)c2ccccc2n1 | 14.7 µM (active)
Cc1nc2n(n1)CC(O)CS2 (centres undefined) | inactive
Cc1ccccc1OCCn1nc(C(=O)O)c2ccccc2c1=O | inactive
CCOC(=O)C1CCN(CC(O)COc2ccc(C(C)(C)C)cc2)CC1 (centres undefined) | inactive
Cc1csc(NC(=O)CCn2c(=O)sc3ccccc32)n1 | inactive
N#C/C(=C\c1ccc(O)c(O)c1)C(=O)Nc1cccc2ncccc12 | 18.5 µM (active)
CCOc1ccccc1C(=O)N[C@H](C(=O)Nc1ccc(OC)c(S(=O)(=O)N2CCOCC2)c1)C(C)C | inactive
CCOC(=O)N1CCN(S(=O)(=O)c2ccc(C)cc2)C1c1ccc(OC)cc1 (centres undefined) | inactive
Cc1cccn2c(=O)c3cc(C(=O)NCCN4CCOCC4)c(=N)n(CCN4CCOCC4)c3nc12 | inactive
Cc1ccc(C(C(=O)NC2CCCC2)N2CCc3ccccc32)cc1 (centres undefined) | inactive
COc1ccc(CCNC(=O)COC(=O)CNS(=O)(=O)c2ccc(SC)c([N+](=O)[O-])c2)cc1 | inactive
Cn1nc(CC(=O)NCc2ccc(F)cc2)c2ccccc2c1=O | inactive
O=C(O)c1cccc(-n2cccc2/C=C2/NC(=O)N(c3ccc(Cl)cc3)C2=O)c1 | 9.27 µM (active)
O=C1NC[C@@H](c2ccccc2)OC(=O)[C@@H](Cc2ccc(F)cc2)CC/C=C/C[C@@H]1CC(=O)N(CCO)Cc1ccccc1 | inactive
CCOC(=O)N1CCN(C(=O)c2cc3c(ccc4ccccc43)oc2=O)CC1 | inactive
CCC(CO)Oc1cc(NCc2cccc(C)c2)c2ncn(C(C)C)c2c1 (centres undefined) | inactive
O=[N+]([O-])c1ccc(Sc2nnnn2-c2ccccc2)c(Cl)c1 | inactive

SMILES | Potency
CCOc1ccc2[nH]c(=O)c(CN(CCc3ccccc3)C(=O)c3cnccn3)cc2c1 | inactive
CCc1cc2cccc(C)c2nc1SCC(=O)N1CCN(C(=O)c2ccco2)CC1 | inactive
CCC(=O)Nc1c2c(nn1-c1ccc(F)cc1)CS(=O)C2 (centres undefined) | inactive
COc1ccc(-n2c(=S)[nH]c3cc(C(=O)Nc4cc(OC)c(OC)c(OC)c4)ccc3c2=O)c(OC)c1 | inactive
Cc1cc(C(=O)OCC(=O)c2cccc([N+](=O)[O-])c2)c2cccc(C)c2n1 | inactive
c1ccc(Nc2c3c(nc4ncnn24)CCC3)cc1 | inactive
Cc1ccc(-c2ccc(CCC(=O)O)n2NC(=O)c2cccs2)cc1 | inactive
O=C1/C(=C/C=C/c2ccco2)SC(=S)N1c1ccc(O)cc1 | 5.21 µM (active)
CC(C)(C)C1CCC(=NNC(=O)CN(c2ccccc2)S(C)(=O)=O)CC1 (centres undefined) | inactive
CS(=O)(=O)c1nc(-c2ccc(Br)cc2)cc(-c2ccccc2)c1C#N | inactive
Cc1nn(CC(=O)Nc2cccc(S(N)(=O)=O)c2)c(C)c1[N+](=O)[O-] | inactive
CC1(C)CC(=O)C=C(NCc2cccs2)C1 | inactive
O=S(=O)(c1cc(Cl)ccc1Cl)N1CCNCC1 | inactive
CC1=NN(C(=O)c2csc(C)c2C)C(O)(C(F)(F)F)C1 (centres undefined) | inactive
Cc1cc(-c2csc(NC(=O)c3ccc(=O)[nH]c3)n2)c(C)n1Cc1ccccc1 | inactive
CC(NC(=O)COc1ccccc1-c1ccccc1)c1ccccc1 (centres undefined) | inactive
CCN(CC(=O)Nc1ccc(NC(C)=O)cc1)C(=O)c1ccc(N2CCC(C)CC2)c([N+](=O)[O-])c1 | inactive
C#CCOCCOCCOCCNc1nc(N2CCN(C(=O)CCCCCCCCCCNC(=O)[C@@H](CCC(=O)O)n3cc(CCCCCN)nn3)CC2)nc(N2CCN(C(=O)CCCCCCCCCCNC(=O)[C@H](CCCCN)n3cc(C[C@@H](C)CC)nn3)CC2)n1 | 5.21 µM (active)
O=C(Nc1cccc(S(=O)(=O)N2CCCC2)c1)c1cncc(Br)c1 | inactive
